From PubChem BioAssay (NCATS)
Values joined by “and” are separate entries in the source; they are usually repeats but may differ in a detail not shown here. Equal values may be shown once. Results filed as inconclusive are left out. More than one record can exist for a structure, and the calls need not agree. Active and inactive are the calls of the source. Calls come from the whole dose curve; as a rule, active = well fitted curve in the direction sought with a large enough effect; inconclusive = small, poorly fitted or top-dose-only effect, or another doubt; inactive = no such curve, though single readings can be large; an effect the other way counts as inactive or inconclusive.

What was measured:
[1] = test system: CRL-7250; assay: Cytotoxic Profiling of Annotated Libraries Using Quantitative High-Throughput Screening (AID 1296008); conditions: Five cell lines viability, CellTiter-Glo ATP luminescence, 48-72 h; max response: hits give low values; note: nearly all actives have a fitted effect of over 60% in size; note: potency is the fitted concentration of half-maximal effect
How it was run: (§1)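 Cells exposed to compounds for 48 or 72 hr at 37 degrees Celsius. Viability read as ATP-coupled luminescence with CellTiter-Glo after 10 min at room temperature.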

[2] = test system: HEK293; assay: as above; conditions: Five cell lines viability, CellTiter-Glo ATP luminescence, 48-72 h; max response: hits give low values
How it was run: as §1

[3] = test system: HaCat; assay: as above; conditions: Five cell lines viability, CellTiter-Glo ATP luminescence, 48-72 h; max response: hits give low values
How it was run: as §1

[4] = test system: KB-3-1; assay: as above; conditions: Five cell lines viability, CellTiter-Glo ATP luminescence, 48-72 h; max response: hits give low values
How it was run: as §1

[5] = test system: NIH3T3; assay: as above; conditions: Five cell lines viability, CellTiter-Glo ATP luminescence, 48-72 h; max response: hits give low values
How it was run: as §1

[6] = test system: HACAT; assay: qHTS assay to identify novel small-molecules to repurpose for Merkel cell carcinoma treatment (AID 1296009); conditions: MCC and control cell lines, CellTiter-Glo viability, 72 h; note: nearly all actives have a fitted effect of over 60% in size
How it was run: (§2)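 CellTiter-Glo luminescence after 72 hr compound exposure at 37 degree celsius gave cell viability. Libraries NPC and MIPE were run as 8- and 11-point dose responses; RLUs normalized to DMSO (negative) and no-cell (cytotoxicity) controls.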

[7] = test system: HEK293T; assay: as above; conditions: MCC and control cell lines, CellTiter-Glo viability, 72 h; at 44.8 µM (top of the series) unless noted
How it was run: as §2

[8] = test system: MCC-13; assay: as above; conditions: MCC and control cell lines, CellTiter-Glo viability, 72 h; series mostly up to 46 µM
How it was run: as §2

[9] = test system: MKL-1; assay: as above; conditions: MCC and control cell lines, CellTiter-Glo viability, 72 h; series mostly up to 46 µM
How it was run: as §2

[10] = test system: NIH3T3; assay: as above; conditions: MCC and control cell lines, CellTiter-Glo viability, 72 h; series mostly up to 44.8 µM
How it was run: as §2

[11] = test system: UISO; assay: as above; conditions: MCC and control cell lines, CellTiter-Glo viability, 72 h; series mostly up to 46 µM
How it was run: as §2

[12] = test system: WaGa; assay: as above; conditions: MCC and control cell lines, CellTiter-Glo viability, 72 h; series mostly up to 46 µM
How it was run: as §2

[13] = test system: C33A; assay: Primary qHTS to identify gynecologic anti-cancer compounds using libraries of approved drugs and bioactive compounds (AID 1345084); conditions: Gynecologic cancer cell panel viability, ATPlite luminescence, 48 h; series mostly up to 57.5 µM; note: nearly all actives have a fitted effect of over 55% in size; note: potency is the fitted concentration of half-maximal effect
How it was run: (§3)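 Cytotoxicity screen measuring ATP content by luciferase luminescence. Each compound is applied at five concentrations for 48 h at 37 C with 5% CO2.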

[14] = test system: CAOV3; assay: as above; conditions: Gynecologic cancer cell panel viability, ATPlite luminescence, 48 h; series mostly up to 57.5 µM
How it was run: as §3

[15] = test system: CASKI; assay: as above; conditions: Gynecologic cancer cell panel viability, ATPlite luminescence, 48 h; series mostly up to 57.5 µM
How it was run: as §3

[16] = test system: Es-2; assay: as above; conditions: Gynecologic cancer cell panel viability, ATPlite luminescence, 48 h; series mostly up to 57.5 µM
How it was run: as §3

[17] = test system: HeLa; assay: as above; conditions: Gynecologic cancer cell panel viability, ATPlite luminescence, 48 h; series mostly up to 57.5 µM
How it was run: as §3

[18] = test system: Hek293T; assay: as above; conditions: Gynecologic cancer cell panel viability, ATPlite luminescence, 48 h, control line for the selectivity index; series mostly up to 57.5 µM
How it was run: as §3

[19] = test system: MKL-2; assay: qHTS assay to identify novel small-molecules to repurpose for Merkel cell carcinoma treatment (AID 1296009); conditions: MCC and control cell lines, CellTiter-Glo viability, 72 h; series mostly up to 46 µM; note: nearly all actives have a fitted effect of over 60% in size
How it was run: as §2

[20] = test system: MCC-26; assay: as above; conditions: MCC and control cell lines, CellTiter-Glo viability, 72 h; series mostly up to 46 µM
How it was run: as §2

[21] = at 44.8 µM (top of the series) unless noted
% is set by controls: 0 for no effect and ±100 for the full control effect.

COc1ccnc(CS(=O)c2nc3ccc(OC(F)F)cc3[nH]2)c1OC (stereo not given)
inactive: max response [1] 3.58% | outcome [2] | max response [3] -12.5% | outcome [3] | max response [4] -0.194% and 5.88% | max response [5] -24% | outcome [5] | outcome [6, 21] | outcome [7] | Potency [8] | Potency [9] | Potency [10] | Potency [11] | Potency [12] | Potency [13] | Potency [14] | Potency [15] | Potency [16] | Potency [17] | Potency [18]

Cc1cnc(-c2cc(N3CCN(C(=O)CCS(C)(=O)=O)CC3)ncc2Cl)c(C)c1
inactive: max response [1] 2.67% | outcome [1] | max response [2] 2.19% | outcome [2] | outcome [3] | max response [4] 3.56% and 2.16% | outcome [5] | outcome [6, 21] | outcome [7] | Potency [8] | Potency [9] | Potency [19] | Potency [10] | Potency [11] | Potency [12] | Potency [13] | Potency [14] | Potency [15] | Potency [16] | Potency [17] | Potency [18]

COc1ccc(CCC(=O)Nc2nc3ccc(Cl)cc3s2)cc1OC
inactive: max response [1] 1.51% and -1.65% | max response [2] -26% | max response [3] -6.83% | outcome [3] | max response [4] -8.12% and -15.4% | max response [5] -12.1% | outcome [5] | outcome [6, 21] | Potency [8] | Potency [20] | Potency [9] | Potency [19] | Potency [10] | Potency [11] | Potency [12] | Potency [13] | Potency [14] | Potency [15] | Potency [16] | Potency [17] | Potency [18]

O=C(CO)N1CCC(c2[nH]nc(-c3ccc(Cl)cc3)c2-c2ccncn2)CC1
inactive: max response [1] 0.635% and -7.11% | max response [2] -13.1% and -1.15% | max response [3] -4.95% | max response [4] 6.51% | outcome [4] | Potency [8] | Potency [20] | Potency [9] | Potency [19] | Potency [13] | Potency [14] | Potency [15] | Potency [16] | Potency [17] | Potency [18]

O=C1C(c2c(O)[nH]c3ccccc23)=Nc2ccccc21
inactive: outcome [1] | max response [2] -1.42% | outcome [3] | outcome [4] | max response [5] 2.3% | outcome [5] | outcome ([6]; at 17.4 µM (top of the series)) | outcome ([6]; at 44.8 µM (top of the series)) | Potency [8] | Potency [20] | Potency [9] | Potency [19] | Potency [10] | Potency [12] | Potency [13] | Potency [14] | Potency [15] | Potency [16] | Potency [17] | Potency [18]

CN1c2ccccc2C(=O)N2CCc3c([nH]c4ccccc34)C21 (stereo not given)
active: Potency [2] 1.64 µM | Potency [4] 5.17 µM | Potency [15] 7.08 µM | Potency [16] 14.1 µM | Potency [17] 7.94 µM
inactive: max response [1] 4.95% | max response [2] -2.28% | max response [3] -3.12% | max response [4] 1.03% | max response [5] -8.68% | Potency [8] | Potency [20] | Potency [9] | Potency [19] | Potency [11] | Potency [12]

NC(=O)c1ccc(N(C(N)=O)c2c(F)cccc2F)nc1-c1ccc(F)cc1F
inactive: max response [1] -5.46% and 0.374% | max response [2] -4.84% and -3.96% | max response [3] -19.1% and -25.7% | max response [4] 7.33% | outcome [4] | max response [5] 4.54% | outcome [5] | Potency [8] | Potency [20] | Potency [9] | Potency [19] | Potency [10] | Potency [11] | Potency [12] | Potency [13] | Potency [14] | Potency [15] | Potency [16] | Potency [17] | Potency [18]

CN1C(=O)C(Cc2c[nH]c3ccccc23)NC1=S (stereo not given)
inactive: max response [1] 3.65% and -1.79% | max response [2] 1.8% | outcome [2] | outcome [3] | max response [4] 2.81% | outcome [4] | max response [5] -1.6% and -5.02% | outcome ([6]; at 17.4 µM (top of the series)) | outcome ([6]; at 44.8 µM (top of the series)) | outcome [7] | Potency [8] | Potency [20] | Potency [9] | Potency [19] | Potency [11] | Potency [12] | Potency [14] | Potency [15] | Potency [16] | Potency [17] | Potency [18]

COc1cc(Nc2nc3ccccc3nc2NS(=O)(=O)c2ccc(NC(=O)c3ccc(C)c(OC)c3)cc2)cc(OC)c1
inactive: max response [1] -27.1% and -5.83% | outcome [2] | max response [3] -23.6% and -15% | max response [4] 6.27% | outcome [4] | max response [5] -5.22% | outcome [5] | outcome [7] | Potency [8] | Potency [20] | Potency [9] | Potency [19] | Potency [10] | Potency [11] | Potency [12] | Potency [13] | Potency [14] | Potency [15] | Potency [16] | Potency [17] | Potency [18]
